Data taken from PubChem BioAssay.
Results filed as inconclusive are left out. Calls of active or inactive are those of the source. Unless noted, no cut-off is given here; in the data, nearly all actives have AC50 up to about 27 µM.

Test: viability loss in pontine glioma line – cell-based, SU-DIPG-XIII, MIPE4.0, CellTiter-Glo, qHTS, dose response (AID 1347061; cut-off not given, nearly all actives have AC50 up to about 37 µM;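 note: cells exposed to compound for 48 hours before readout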)
Conditions: CellTiter-Glo ATP luminescence

SMILES | outcome | AC50
COc1c(O)cc2c(c1O)[C@@H]1O[C@H](CO)[C@@H](O)[C@H](O)[C@H]1OC2=O | inactive | 
CCC(=O)NCC[C@@H]1CCc2ccc3c(c21)CCO3 | inactive | 
C[C@@H]1[C@H](O)[C@@H](C)/C=C/C=C/C=C/C=C/C=C/C=C/C=C/[C@H](O[C@@H]2O[C@H](C)[C@@H](O)[C@H](N)[C@@H]2O)C[C@@H]2O[C@](O)(C[C@@H](O)C[C@@H](O)[C@H](O)CC[C@@H](O)C[C@@H](O)CC(=O)O[C@H]1C)C[C@H](O)[C@H]2C(=O)O |  | 833 nM (active)
CC(C)(S)[C@@H](N)C(=O)O | inactive | 
CC1(C)[C@@H](O)CC[C@]2(C)[C@H]3C(=O)C=C4[C@@H]5C[C@@](C)(C(=O)O)CC[C@]5(C)CC[C@@]4(C)[C@]3(C)CC[C@@H]12 | inactive | 
CN[C@H](CC(C)C)C(=O)N[C@H]1C(=O)N[C@@H](CC(N)=O)C(=O)N[C@H]2C(=O)N[C@H]3C(=O)N[C@H](C(=O)N[C@H](C(=O)O)c4cc(O)cc(O)c4-c4cc3ccc4O)[C@H](O)c3ccc(c(Cl)c3)Oc3cc2cc(c3O[C@@H]2O[C@H](CO)[C@@H](O)[C@H](O)[C@H]2O[C@H]2C[C@](C)(N)[C@H](O)[C@H](C)O2)Oc2ccc(cc2Cl)[C@H]1O | inactive | 
C[C@H]1O[C@@H](O[C@H]2[C@@H](O)C[C@H](O[C@H]3[C@@H](O)C[C@H](O[C@H]4CC[C@@]5(C)[C@H](CC[C@@H]6[C@@H]5C[C@@H](O)[C@]5(C)[C@@H](C7=CC(=O)OC7)CC[C@]65O)C4)O[C@@H]3C)O[C@@H]2C)C[C@H](O)[C@@H]1O |  | 95.9 nM (active)
C[C@H]1C[C@H]2[C@@H]3CCC4=CC(=O)C=C[C@]4(C)[C@@]3(F)[C@@H](O)C[C@]2(C)[C@@]1(O)C(=O)CO | inactive | 
C=C(C)[C@@H]1CC[C@]2(C(=O)O)CC[C@]3(C)[C@H](CC[C@@H]4[C@@]5(C)CC[C@H](O)C(C)(C)[C@@H]5CC[C@]43C)[C@@H]12 | inactive | 
COc1ccc(CCC(=O)c2c(O)cc(O[C@@H]3O[C@H](CO)[C@@H](O)[C@H](O)[C@H]3O[C@@H]3O[C@@H](C)[C@H](O)[C@@H](O)[C@H]3O)cc2O)cc1O |  | 2350 nM (active)
Nc1ccn([C@@H]2O[C@H](CO)[C@@H](O)[C@H]2O)c(=O)n1 | inactive | 
C[C@@]12C[C@@]3(O)O[C@@H](O1)[C@]1(COC(=O)c4ccccc4)[C@H]3C[C@@]12O[C@@H]1O[C@H](CO)[C@@H](O)[C@H](O)[C@H]1O | inactive | 
CC(=O)[C@H]1CC[C@H]2[C@@H]3CCC4=CC(=O)CC[C@]4(C)[C@H]3CC[C@]12C |  | 1870 nM (active)
COC1=C(OC)C(=O)C(C/C=C(\C)CC/C=C(\C)CC/C=C(\C)CC/C=C(\C)CC/C=C(\C)CC/C=C(\C)CC/C=C(\C)CC/C=C(\C)CC/C=C(\C)CCC=C(C)C)=C(C)C1=O | inactive | 
CCC[C@@H]1C[C@@H](C(=O)N[C@@H]([C@H]2O[C@H](SC)[C@H](O)[C@@H](O)[C@H]2O)[C@@H](C)O)N(C)C1 | inactive | 
COc1ccc([C@@H]2CC(=O)c3c(O)cc(O[C@@H]4O[C@H](CO[C@@H]5O[C@@H](C)[C@H](O)[C@@H](O)[C@H]5O)[C@@H](O)[C@H](O)[C@H]4O)cc3O2)cc1O |  | 14800 nM (active)
O=C1c2c(O)cccc2[C@H]([C@@H]2O[C@H](CO)[C@@H](O)[C@H](O)[C@H]2O)c2cc(CO)cc(O)c21 | inactive | 
N=c1ccn2c(n1)O[C@H]1[C@H](O)[C@@H](CO)O[C@H]12 | inactive | 
CC1(C)[C@@H](O[C@H]2O[C@H](C(=O)O)[C@@H](O)[C@H](O)[C@H]2O[C@@H]2O[C@H](C(=O)O)[C@@H](O)[C@H](O)[C@H]2O)CC[C@]2(C)[C@H]3C(=O)C=C4[C@@H]5C[C@@](C)(C(=O)O)CC[C@]5(C)CC[C@@]4(C)[C@]3(C)CC[C@@H]12 | inactive | 
C[C@H](CCC(=O)O)[C@H]1CC[C@H]2[C@@H]3[C@H](O)C[C@@H]4C[C@H](O)CC[C@]4(C)[C@H]3CC[C@]12C | inactive | 

Test: viability loss in pontine glioma line – cell-based, JHH-DIPG-1, MIPE4.0, CellTiter-Glo, qHTS, dose response (AID 1347062);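 for AC50: cells exposed to compound for two days before readout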
Conditions: JHH-DIPG-1 viability, CellTiter-Glo ATP luminescence

SMILES | outcome | AC50
COc1c(O)cc2c(c1O)[C@@H]1O[C@H](CO)[C@@H](O)[C@H](O)[C@H]1OC2=O | inactive | 
CCC(=O)NCC[C@@H]1CCc2ccc3c(c21)CCO3 | inactive | 
C[C@@H]1[C@H](O)[C@@H](C)/C=C/C=C/C=C/C=C/C=C/C=C/C=C/[C@H](O[C@@H]2O[C@H](C)[C@@H](O)[C@H](N)[C@@H]2O)C[C@@H]2O[C@](O)(C[C@@H](O)C[C@@H](O)[C@H](O)CC[C@@H](O)C[C@@H](O)CC(=O)O[C@H]1C)C[C@H](O)[C@H]2C(=O)O |  | 1320 nM (active)
CC(C)(S)[C@@H](N)C(=O)O | inactive | 
CC1(C)[C@@H](O)CC[C@]2(C)[C@H]3C(=O)C=C4[C@@H]5C[C@@](C)(C(=O)O)CC[C@]5(C)CC[C@@]4(C)[C@]3(C)CC[C@@H]12 | inactive | 
CN[C@H](CC(C)C)C(=O)N[C@H]1C(=O)N[C@@H](CC(N)=O)C(=O)N[C@H]2C(=O)N[C@H]3C(=O)N[C@H](C(=O)N[C@H](C(=O)O)c4cc(O)cc(O)c4-c4cc3ccc4O)[C@H](O)c3ccc(c(Cl)c3)Oc3cc2cc(c3O[C@@H]2O[C@H](CO)[C@@H](O)[C@H](O)[C@H]2O[C@H]2C[C@](C)(N)[C@H](O)[C@H](C)O2)Oc2ccc(cc2Cl)[C@H]1O | inactive | 
CC[C@@]1(O)C[C@H](O[C@H]2C[C@H](N(C)C)[C@H](O[C@H]3C[C@H](O)[C@H](O[C@H]4CCC(=O)[C@H](C)O4)[C@H](C)O3)[C@H](C)O2)c2c(cc3c(c2O)C(=O)c2c(O)cccc2C3=O)[C@H]1C(=O)OC |  | 332 nM (active)
COc1cc([C@@H]2c3cc4c(cc3[C@@H](O[C@@H]3O[C@@H]5CO[C@@H](c6cccs6)O[C@H]5[C@H](O)[C@H]3O)[C@H]3COC(=O)[C@H]23)OCO4)cc(OC)c1O |  | 13200 nM (active)
C[C@H]1O[C@@H](O[C@H]2[C@@H](O)C[C@H](O[C@H]3[C@@H](O)C[C@H](O[C@H]4CC[C@@]5(C)[C@H](CC[C@@H]6[C@@H]5C[C@@H](O)[C@]5(C)[C@@H](C7=CC(=O)OC7)CC[C@]65O)C4)O[C@@H]3C)O[C@@H]2C)C[C@H](O)[C@@H]1O |  | 30.3 nM (active)
C[C@H]1C[C@H]2[C@@H]3CCC4=CC(=O)C=C[C@]4(C)[C@@]3(F)[C@@H](O)C[C@]2(C)[C@@]1(O)C(=O)CO | inactive | 
CC(C)(O)CC[C@@H](O)[C@](C)(O)[C@H]1CC[C@@]2(O)C3=CC(=O)[C@@H]4C[C@@H](O)[C@@H](O)C[C@]4(C)[C@H]3CC[C@]12C | inactive | 
C=C(C)[C@@H]1CC[C@]2(C(=O)O)CC[C@]3(C)[C@H](CC[C@@H]4[C@@]5(C)CC[C@H](O)C(C)(C)[C@@H]5CC[C@]43C)[C@@H]12 | inactive | 
COc1cc([C@@H]2c3cc4c(cc3[C@H](O)[C@H]3COC(=O)[C@@H]23)OCO4)cc(OC)c1OC |  | 235 nM (active)
COc1ccc(CCC(=O)c2c(O)cc(O[C@@H]3O[C@H](CO)[C@@H](O)[C@H](O)[C@H]3O[C@@H]3O[C@@H](C)[C@H](O)[C@@H](O)[C@H]3O)cc2O)cc1O | inactive | 
Nc1ccn([C@@H]2O[C@H](CO)[C@@H](O)[C@H]2O)c(=O)n1 | inactive | 
C[C@@]12C[C@@]3(O)O[C@@H](O1)[C@]1(COC(=O)c4ccccc4)[C@H]3C[C@@]12O[C@@H]1O[C@H](CO)[C@@H](O)[C@H](O)[C@H]1O | inactive | 
CC(=O)[C@H]1CC[C@H]2[C@@H]3CCC4=CC(=O)CC[C@]4(C)[C@H]3CC[C@]12C | inactive | 
COC1=C(OC)C(=O)C(C/C=C(\C)CC/C=C(\C)CC/C=C(\C)CC/C=C(\C)CC/C=C(\C)CC/C=C(\C)CC/C=C(\C)CC/C=C(\C)CC/C=C(\C)CCC=C(C)C)=C(C)C1=O | inactive | 
CCC[C@@H]1C[C@@H](C(=O)N[C@@H]([C@H]2O[C@H](SC)[C@H](O)[C@@H](O)[C@H]2O)[C@@H](C)O)N(C)C1 | inactive | 
COc1ccc(-c2cc(=O)c3c(O)cc(O[C@@H]4O[C@H](CO[C@@H]5O[C@@H](C)[C@H](O)[C@@H](O)[C@H]5O)[C@@H](O)[C@H](O)[C@H]4O)cc3o2)cc1O | inactive | 
O=C1c2c(O)cccc2[C@H]([C@@H]2O[C@H](CO)[C@@H](O)[C@H](O)[C@H]2O)c2cc(CO)cc(O)c21 | inactive | 
N=c1ccn2c(n1)O[C@H]1[C@H](O)[C@@H](CO)O[C@H]12 | inactive | 
CC1(C)[C@@H](O[C@H]2O[C@H](C(=O)O)[C@@H](O)[C@H](O)[C@H]2O[C@@H]2O[C@H](C(=O)O)[C@@H](O)[C@H](O)[C@H]2O)CC[C@]2(C)[C@H]3C(=O)C=C4[C@@H]5C[C@@](C)(C(=O)O)CC[C@]5(C)CC[C@@]4(C)[C@]3(C)CC[C@@H]12 | inactive | 
C[C@H](CCC(=O)O)[C@H]1CC[C@H]2[C@@H]3[C@H](O)C[C@@H]4C[C@H](O)CC[C@]4(C)[C@H]3CC[C@]12C | inactive | 
